Assay outcomes: PubChem BioAssay, Paczesny and Yang Labs, IUPUI and University of Michigan
ST2 IL33 inh: blocks human ST2 binding to IL-33; AlphaLISA ST2-Fc/biotin-IL-33 interaction, 1 h; inhibition, % for hits at 17 µM; hit rate 2.3% among 78,000; in the data active means inhibition above about 30%
Target sequence (Q01638 whole entry, looked up): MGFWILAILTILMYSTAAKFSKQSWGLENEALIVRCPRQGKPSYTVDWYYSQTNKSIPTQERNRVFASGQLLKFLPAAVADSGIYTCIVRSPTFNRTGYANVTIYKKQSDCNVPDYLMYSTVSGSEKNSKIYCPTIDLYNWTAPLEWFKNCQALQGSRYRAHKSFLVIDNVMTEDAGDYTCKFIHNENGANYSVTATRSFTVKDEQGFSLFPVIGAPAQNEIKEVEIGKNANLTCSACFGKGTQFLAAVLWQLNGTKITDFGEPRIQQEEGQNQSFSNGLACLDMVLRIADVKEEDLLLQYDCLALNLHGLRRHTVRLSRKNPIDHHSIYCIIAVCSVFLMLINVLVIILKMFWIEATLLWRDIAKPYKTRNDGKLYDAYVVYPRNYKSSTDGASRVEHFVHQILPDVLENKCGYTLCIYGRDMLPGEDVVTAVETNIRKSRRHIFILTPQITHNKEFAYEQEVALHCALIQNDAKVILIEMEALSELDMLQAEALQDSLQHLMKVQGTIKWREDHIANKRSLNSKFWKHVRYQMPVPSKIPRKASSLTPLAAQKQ
* marks the source's active call; other numbers are inactive results; i = inactive; ! = a repeat was not active. The entries come from a sample that favours hits as a whole.

SMILES	ST2 IL33 inh
O=C(NC1CCCCC1)c1ccc(Cl)c(S(=O)(=O)N2CCCCC2)c1	i
CCOc1ccc(-n2c(SCC(=O)N3CCCCC3CC)nc3c(c2=O)SCC3)cc1 (stereo not drawn)	i
CC(C)Cc1cc(C(=O)N2CCOC(CCCc3ccccc3)C2)n[nH]1 (stereo not drawn)	i
Cc1ccccc1OCc1nc(C#N)c(N2CCCC2)o1	71.0%*
Nc1ccc(-c2c3ccccc3nc3cc(N)ccc23)cc1	61.0%*
CC(C)N1C(=O)CO[C@H]2CN(C(=O)c3ccno3)C[C@H]21	i
O=C(C1=C(O)C(=O)N(CCCN2CCOCC2)C1c1ccccc1F)c1cccs1 (stereo not drawn)	i
CC1=NN(c2ccc(Cl)c(Cl)c2)C(=O)/C1=C/c1cccs1	54.0%*
Cn1c(=O)c2c(nc(Br)n2Cc2ccc(F)cc2)n(C)c1=O	i
CCOc1ccc(C(=O)c2cccc([N+](=O)[O-])c2)cc1	31.0%*
FC(F)(F)c1cccc(-c2ncnn2-c2ccc(Br)nc2)c1	i
O=[N+]([O-])c1cc(C=Nc2ccc(-c3nc4ncccc4o3)cc2)c(O)c([N+](=O)[O-])c1	i
CC(=O)Nc1cc(C)c2c(=O)oc3ccccc3c2n1	i
CC(N)=NS(=O)(=O)c1ccc(Cl)cc1	i
Cc1ccc(OCC(O)CN2CCCCC2C)c(C)c1 (stereo not drawn)	i
COc1cccc(OC)c1C(=O)Nc1c2c(nn1-c1ccc(C)cc1)CS(=O)C2 (stereo not drawn)	i
Cn1c(=NC(=O)CSCC(=O)N2CCc3ccccc32)sc2ccccc21	i
CNc1ccccc1[N+](=O)[O-]	i
O=C(CN1C(=O)/C(=C\c2ccc(Cl)cc2)Sc2ccccc21)N1CCCCC1	41.0%*
N#Cc1nc(COc2ccccc2F)oc1N1CCCCC1	53.0%*
CCOc1ccc(NC2=NS(=O)(=O)c3ccccc32)cc1	i
COc1ccc2cc3cc(C(=O)Nc4ccc(F)cc4Cl)oc3nc2c1	i
O=C(NCCCO)c1ccc(Cl)cc1	i
COc1cc(OC)c(CN2CCN(c3ccccc3F)CC2)cc1Br	36.0%*
Cc1ccc2c(c1)c1nc3ccccc3nc1n2CCN1CCOCC1	i
SMILES	ST2 IL33 inh
COc1ccc(CNS(=O)(=O)c2ccc3c(c2)CCN3C(=O)C2CC2)cc1	i
CCCCn1ncc(C)c1NC(=O)[C@H]1CCCO1	i
CCC(C)n1c(=N)c(C#N)cc2c(=O)n3ccccc3nc21 (stereo not drawn)	39.0%*
O=[N+]([O-])c1c(Nc2ccccc2)sc2ccccc12	37.0%*
CC(Cn1cccn1)C(=O)NCc1ccc2[nH]c3c(c2c1)CCCC3 (stereo not drawn)	i
Cc1cccn2c(=O)c3cc(C(=O)NCCN(C)C)n(C)c3nc12	i
COCCCNC(=O)CN1C(=O)/C(=C\c2ccc(Cl)cc2)Sc2ccccc21	i
Cc1cc(C(=O)NCCc2ccc(S(N)(=O)=O)cc2)ccc1[N+](=O)[O-]	i
c1ccc(N=c2scc(-c3ccccc3)n2CCN2CCOCC2)cc1	i
CCOC(=O)C1C(=O)C=C(c2cccs2)CC1c1cccc(F)c1 (stereo not drawn)	47.0%*
C=CCOc1ccc(/C=C2\C(=O)NN(c3cccc(Br)c3)C2=O)cc1OC	34.0%*
CCN(C)c1ccc(/C=C2/C(=O)NN(c3cccc(Br)c3)C2=O)cc1	39.0%*
CS(=O)CCC(C(=O)O)N1C(=O)c2ccccc2C1=O (stereo not drawn)	38.0%*!
CCSc1nc2c(c(=O)[nH]1)C(c1ccc(F)cc1)C1=C(CCCC1=O)N2 (stereo not drawn)	i
CC(=O)Nc1ccc(N=Cc2ccccc2O)cc1	i
CCCc1cc(NCC2CNCCOC2)nc(C)n1 (stereo not drawn)	i
COc1ccc(-c2ncncc2C(C)C)c(C)c1	i
CCCOc1ccc(C2C3=C(CC(C)(C)CC3=O)N(CC(=O)O)C3=C2C(=O)CC(C)(C)C3)cc1	i
O=C(NC1CCCCC1)C(c1ccccc1)c1ccccc1	i
CC(C)c1nnc(NC(=O)c2ccc(Br)cc2)s1	i
CCN(CCCNC(=O)c1cn(-c2ccc(F)cc2F)c(=O)c2ccccc12)c1ccccc1	i
CCCCN(C)Cc1ccc([N+](=O)[O-])cc1	i
COc1cc(-c2cc(=O)c3c(O)cc(O[C@@H]4O[C@H](CO)[C@@H](O)[C@H](O)[C@H]4O[C@@H]4O[C@@H](C)[C@H](O)[C@@H](O)[C@H]4O)cc3o2)ccc1O	i
CC(=O)N1c2ccccc2N=C(c2ccccc2)CC1c1ccccc1 (stereo not drawn)	i
O=c1cc[nH]c2ccc([N+](=O)[O-])cc12	i
O=C(Nc1ccccc1F)c1ccc(Cl)c(Cl)c1	i
